Test results reported in PubChem BioAssay (Tox21).
Inconclusive results are not listed. Where a call stands in place of a potency, no number is given. Values without a mark were called inactive. The source made the active and inactive calls. The call rests on the fitted dose curve; in most records, active means well fitted cell-killing curve with a large enough effect in the repeat runs; inconclusive means weak or mixed curves; inactive means flat fitted curve, though single readings scatter.

Assay: qHTS RealTime-Glo MT Cell Viability Assay in HepG2 cells - 16 hour (AID 1224885); further: nearly all actives have a fitted effect of over 50% in size
Conditions: RealTime-Glo luminescence; series mostly up to 76.8 µM
Excerpt: U.S. Tox21 Program National Center for Advancing Translational Sciences [NCATS] NIH Chemical Genomics Center [NCGC] U.S. Environmental Protection Agency [EPA] National Institutes of Environmental Health Sciences [NIEHS] National Toxicology Program [NTP] U.S. Food and Drug Administration [FDA] Tox21 Assay Overview: Measure of cell viability is critical in the cell-base assay. Analysis of cell viability is necessary for the characterization of cell responses to cytotoxic drugs and environmental stress. A RealTime-Glo MT Cell Viability Assay to monitor cell viability in real time of continues cell culture during 40 hours of compound treatment was used to screen Tox21 10K library compounds in HepG2 cells. The RealTime-Glo MT Cell Viability Assay is a nonlytic, homogeneous, bioluminescent method to measure cell viability in real time using a simple, plate-based method. The assay involves adding NanoLuc luciferase and a cell-permeant prosubstrate to cells in culture. Viable cells reduce the proprietary prosubstrate to generate a substrate for NanoLuc luciferase. This substrate diffuses from cells into the surrounding culture medium, where it is rapidly used by the NanoLuc Enzyme to produce a luminescent signal. The signal correlates with the number of viable cells, making the assay well suited for cytotoxicity studies.
Tox21 Assay Protocol Summary: The mixture of HepG2 cell suspension and reagents were dispensed at 600cells/6 ul/well in 1536-well tissue culture treated black solid bottom plates using a Multidrop dispenser. After the assay plates were incubated at a 37 C/5% CO2 incubator for 5 hours, 23 nL of compounds dissolved in DMSO, positive and negative controls was transferred to the assay plate by a pintool work station. The plates were incubated at 37 C for 40 hours. The luminescence intensity were measured at 0h, 8h, 16h, 24h, 32h and 40h time points using ViewLux plate reader during compound treatment.
Potency means the concentration at half of the fitted maximal effect.

Structure (SMILES) | Potency | activity change, negative = cytotoxic
O=C(O)c1cc(O)c2ccccc2c1O | 19.5 µM (active) | 
Nc1ccc(C(=O)O)c(O)c1 | inactive | 
C[C@@H](O)[C@H](N)C(=O)O |  | -0.0796% [at 15.8 µM]
CCCCC/C=C\C/C=C\CCCCCCCC(=O)O | inactive | 
CNc1ccc([N+](=O)[O-])cc1 | inactive | 
C=C(C)C(=O)OCCCCCCCCCC | inactive | 
CC(CCc1ccccc1)NCC(O)c1ccc(O)c(C(N)=O)c1 (stereo not given) | inactive | 
CCOC(=O)NNc1ccc(N(CC)CC(C)O)nn1 (stereo not given) | inactive | 
CC(C)Cn1cnc2c(N)nc3ccccc3c21 |  | 0.56% [at 15.8 µM]
FC(F)(F)c1cccc(Cl)c1 | inactive | 
C=CCn1c(=O)n(CC=C)c(=O)n(CC=C)c1=O | inactive | 
CC(N=C(NC#N)Nc1ccncc1)C(C)(C)C (stereo not given) | inactive | 
COC(C)=O | inactive | 
O=c1oc2cc(O)ccc2c2oc3cc(O)ccc3c12 | inactive | 
Clc1ccnc(Cl)n1 | inactive | 
O=C1NC(=O)[C@@H]2CC=CC[C@H]12 | inactive | 
COc1ccc(-c2coc3cc(O)ccc3c2=O)cc1 | inactive | 
CCO[Si](OCC)(OCC)OCC | inactive | 
CCCC1CCC(=O)CC1 | inactive | 
C=CC(C)(CCC=C(C)C)OC=O (stereo not given) | inactive | 

Structure (SMILES) | Potency | activity change, negative = cytotoxic
C#C[C@]1(O)CC[C@H]2[C@@H]3[C@H](C)CC4=C(CCC(=O)C4)[C@H]3CC[C@@]21C | inactive | 
Oc1c(I)cc(Cl)c2cccnc12 | inactive | 
CC[N+](CC)(CC)CCOC(=O)C(C1CCCC1)C1CCCC1 | inactive | 
OC12N=C(c3ccccc3)SC1Cc1cc(Cl)ccc12 (stereo not given) | inactive | 
CN1CCCCC1CCN1c2ccccc2Sc2ccc(S(C)=O)cc21 (stereo not given) | inactive | 
C=C(C)c1cccc(C(=C)C)c1 | inactive | 
CN(C)Cc1ccccc1O | inactive | 
CC1=Nc2ccccc2C1(C)C | inactive | 
O=C(O)c1cc(=O)c2ccccc2o1 | inactive | 
CCN(CC)C(=O)c1cc(S(=O)(=O)Cc2ccccc2)c(N2CCC(c3ccccc3)CC2)cc1N(CC)CCN(C)C | 19.3 µM (active) | 
Cc1cc(=O)oc2cc(O)cc(O)c12 | inactive | 
O=S(=O)(O)c1ccccc1/C=C/c1ccc(-c2ccc(/C=C/c3ccccc3S(=O)(=O)O)cc2)cc1 | inactive | 
OC1CCCc2ccccc21 (stereo not given) | inactive | 
NC[C@H]1O[C@H](O[C@H]2[C@H](O[C@@H]3O[C@H](CO)[C@@H](O)[C@H]3O)C(O)[C@H](N)C[C@@H]2N)[C@H](N)[C@@H](O)[C@@H]1O (stereo not given in full) |  | 1.38% [at 6.97 µM]
CCCCCCCC | inactive | 
Nc1ccc(Oc2ccc(Cl)cc2)cc1 | inactive | 
CC(C)CCCCCOC(=O)CCS | inactive | 
CC(=O)CC(=O)Nc1ccc(S(=O)(=O)O)cc1 | inactive | 
COc1cc(C)ccc1O | inactive | 
ClCCl | inactive | 
